Compound activity from PubChem.
Sampled rows, rich in hits. Any-hit rate of the full collection: about 0.67%.
S-ASM inh: human S-ASM enzyme inhibition; placental ASM, HMU-PC fluorogenic substrate, 60 min; Potency, µM (highest dose often 57.5 µM), for the others: at the highest dose activity change, negative = inhibition, hits mostly inhibitors; 340,000 tested, 0.006% active; AID 504937; active means well fitted inhibition curve with a large enough effect; inconclusive means small, poorly fitted or top-dose-only effect; inactive means no such curve, though single readings can be large or run the other way
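Steps: dispense placental human ASM, pin compound, wait 10 min at room temperature, add HMU-PC0 substrate at 9 uM final, incubate 60 min at 37 °C, add stop solution raising pH to 10, read fluorescence.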
gsp agonist: agonists of gsp mutant (McCune-Albright syndrome); Potency, µM (titrated, usually from 76.9 µM), without a hit: top-dose activation (cAMP increase), most hits filed as activators; AID 624287; 340,000 tested, 0.13% active; gsp mutant cells, cAMP HTRF, 30 min; active means well fitted activation curve with a large enough effect; inconclusive means small, poorly fitted or top-dose-only effect, or another doubt; inactive means no such curve, though single readings can be large or run the other way; cell line not stated here;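 further: phosphodiesterase inhibitor Ro 20-1724 added with compounds to block cAMP breakdown; nearly all actives have a fitted effect of over 60% in size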
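Cells in DMEM/10% FBS with G418 were pretreated with compounds in DMSO plus […] (300 uM stock) for 30 min at 37C. cAMP was measured by HTRF (cAMP-d2 plus anti-cAMP antibody-K) after 30 min at room temperature.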
Rango-impB inh: Rango-importin beta binding inhibition | AID 540263 | Rango CFP/YFP FRET sensor + importin beta, 45 min | 340,000 tested, 0.031% active | Potency, µM (highest dose often 92.2 µM), inactives show top-dose inhibition of complex formation | Q14974;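 further: 0% = DMSO wells and 100% = buffer wells lacking importin beta; nearly all actives have a fitted effect of over 15% in size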
Target sequence (Q14974 whole entry, looked up): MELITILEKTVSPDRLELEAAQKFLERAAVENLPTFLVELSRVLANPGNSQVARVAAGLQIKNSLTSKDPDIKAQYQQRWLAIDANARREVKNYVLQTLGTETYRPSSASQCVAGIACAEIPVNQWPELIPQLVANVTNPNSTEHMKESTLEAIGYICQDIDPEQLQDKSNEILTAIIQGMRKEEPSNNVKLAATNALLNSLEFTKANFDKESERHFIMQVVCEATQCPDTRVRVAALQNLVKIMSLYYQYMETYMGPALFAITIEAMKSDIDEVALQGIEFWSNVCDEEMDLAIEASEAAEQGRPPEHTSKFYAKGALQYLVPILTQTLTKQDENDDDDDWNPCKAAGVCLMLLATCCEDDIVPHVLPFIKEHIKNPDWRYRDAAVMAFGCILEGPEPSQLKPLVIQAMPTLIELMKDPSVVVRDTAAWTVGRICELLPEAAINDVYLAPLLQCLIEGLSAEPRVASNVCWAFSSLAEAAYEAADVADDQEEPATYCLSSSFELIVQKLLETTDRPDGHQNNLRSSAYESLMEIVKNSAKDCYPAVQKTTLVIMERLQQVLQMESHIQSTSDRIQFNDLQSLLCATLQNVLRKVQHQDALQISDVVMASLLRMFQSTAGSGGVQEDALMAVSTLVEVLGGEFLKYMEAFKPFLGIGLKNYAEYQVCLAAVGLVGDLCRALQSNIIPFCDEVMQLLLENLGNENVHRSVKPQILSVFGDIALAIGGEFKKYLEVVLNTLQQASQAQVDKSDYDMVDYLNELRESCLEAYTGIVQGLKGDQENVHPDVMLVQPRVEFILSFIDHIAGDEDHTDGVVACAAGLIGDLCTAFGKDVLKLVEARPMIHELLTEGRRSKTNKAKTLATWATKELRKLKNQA
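Inhibition scored from the CFP 486 nm/YFP 530 nm FRET ratio 45 min after adding 0.125 microM importin beta to 50 nM Rango biosensor preincubated 5 min with compound (room temperature, PBS with DTT, Tween-20, BSA). No-importin wells as positive control.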
gsp antag: antagonizes gsp, the McCune-Albright syndrome mutation; gsp-mutant cells, cAMP HTRF, 30 min; Potency, µM (titrated, usually from 76.9 µM), inactives show at the highest dose activity change, negative = inhibition, actives largely listed as inhibitors; 340,000 tested, 0.4% active; AID 624288; calls by dose curve; cell line not stated here;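 further: intracellular cAMP measured with PDE inhibitor Ro 20-1724 present during compound exposure; on the % scale 0 is the no-effect control and ±100 the full control effect; nearly all actives have a fitted effect of over 65% in size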
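Cells, 2000/well, grown 16–24 h in DMEM 10% FBS with 0.5 mg/ml G418, then compounds plus […] (300 uM addition stock), 30 min at 37C. cAMP read by HTRF (cAMP-d2 and anti-cAMP antibody-K in lysis buffer) after 30 min RT.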
Rango dissoc inh: inhibitors of RanGTP-induced Rango-importin beta complex dissociation; O95149+P62826; Biochemical FRET Rango-importin beta, RanGTP-induced dissociation; Potency, µM (highest dose often 46.1 µM), for inactives: top-dose activity change, negative = inhibition; AID 540253; 340,000 tested, 0.071% active; further: % of control where 0% means no effect; nearly all actives have a fitted effect of over 45% in size
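Recombinant Rango FRET biosensor (EYFP–snurportin 1 IBB–cerulean CFP10) at 0.1 uM premixed with 0.25 uM importin beta in PBS, 1 mM DTT, 0.02% Tween-20, 0.1% BSA. Compound added 5 min; RanGTP-RCC1 (0.6 uM Ran, 2 mM GTP, 0.2 uM RCC1) then triggers release, read at 45 min.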
An asterisk follows results filed as active; [ ] = another dose, or the depositor's remark. Unless noted, the call rests on the fitted dose curve. Potency means the concentration at half of the fitted maximal effect.

How did Cc1cc(NS(=O)(=O)c2ccc(Nc3nc(-c4ccc(C)c(C)c4)cs3)cc2)no1 do in these assays?
S-ASM inh: -11.1%; gsp agonist: -7.1%; Rango-impB inh: -4.0%; gsp antag: 22.4µM*; Rango dissoc inh: 1.0%

What do the screens show for `CN(C)CCNc1ccc2ncn3c4ccc(O)cc4c(=O)c1c23`?
S-ASM inh: -3.6%; gsp agonist: 14.1µM*; Rango-impB inh: inconclusive; gsp antag: inconclusive; Rango dissoc inh: inconclusive

What do the screens show for `CC[n+]1c(/C=C/Nc2ccccc2)sc2ccccc21`?
S-ASM inh: 5.2%; gsp agonist: 10.2%; Rango-impB inh: 0.8%; gsp antag: 44.7µM*; Rango dissoc inh: -3.7%

How did CCCCNC(=O)/C(C#N)=C/c1ccc(F)cc1F do in these assays?
S-ASM inh: 7.2%; gsp agonist: -1.1%[15.4 µM]; Rango-impB inh: 5.4%; gsp antag: 11.2µM*; Rango dissoc inh: inconclusive

Results for Cn1cc(C(=O)C(=O)NC2CC2)c2ccccc21 ?
S-ASM inh: 5.2%; gsp agonist: -3.5%[15.4 µM]; Rango-impB inh: inconclusive; gsp antag: -0.2%; Rango dissoc inh: 1.9%

How did CCOc1c(Cl)cc(C(=O)Nc2cccc(C(=O)O)c2)cc1Cl do in these assays?
S-ASM inh: 1.6%; gsp agonist: 37.4%; Rango-impB inh: 3.3%; gsp antag: -1.5%; Rango dissoc inh: 3.6%

What do the screens show for `CC(=O)c1ccc(-n2c(CCC(=O)O)ccc2-c2ccc(Br)cc2)cc1`?
S-ASM inh: -0.1%; gsp agonist: inconclusive; Rango-impB inh: -2.1%; gsp antag: 0.891µM*; Rango dissoc inh: -10.0%

How did O=C(C1CCN(S(=O)(=O)c2cccc3nsnc23)CC1)N1CC=C(c2ccccc2)CC1 do in these assays?
S-ASM inh: -1.2%; gsp agonist: 9.6%; Rango-impB inh: -0.1%; gsp antag: inconclusive; Rango dissoc inh: -4.5%

How did Cc1cc(/C=C2\SC(=S)N(C)C2=O)c(C)n1-c1ccccc1O do in these assays?
S-ASM inh: inconclusive; gsp agonist: 25.7%; Rango-impB inh: inconclusive; gsp antag: 35.5µM*; Rango dissoc inh: inconclusive

What do the screens show for `COc1cc(C)c(CN2CCN(C(C)C(=O)NC(C)c3ccccc3)CC2)cc1OC` (stereo not drawn)?
S-ASM inh: 1.4%; gsp agonist: 3.0%; Rango-impB inh: 1.0%; gsp antag: -2.4%; Rango dissoc inh: 10.7%

Results for COC(=O)Cc1ccc(NC(=O)c2ccc3c(c2)C(=O)N(Cc2cccnc2)C3=O)cc1 ?
S-ASM inh: 2.1%; gsp agonist: -19.5%; Rango-impB inh: -3.2%; gsp antag: -10.6%; Rango dissoc inh: -0.8%

How did N#CC1c2ccccc2-c2ccccc2N1C(=O)c1ccccc1 (stereo not drawn) do in these assays?
gsp agonist: 21.3%

Results for Cn1c(=O)n(C)c2cc([N+](=O)[O-])c(N3CCN(S(=O)(=O)c4ccccc4)CC3)cc21 ?
S-ASM inh: -13.0%; gsp agonist: -60.8%; Rango-impB inh: -0.4%; gsp antag: 25.1µM*; Rango dissoc inh: 2.4%

Results for COC(=O)c1c(NS(=O)(=O)c2cccs2)sc2c1CCCC2 ?
S-ASM inh: 0.4%; gsp agonist: -6.1%; Rango-impB inh: 0.1%; gsp antag: 22.4µM*; Rango dissoc inh: -14.1%

Results for C=CCNS(=O)(=O)c1ccc(OCC(=O)OC)cc1 ?
S-ASM inh: -0.6%; gsp agonist: -22.5%; Rango-impB inh: -1.3%; gsp antag: 5.2%; Rango dissoc inh: -6.2%

What do the screens show for `CCS(=O)(=O)Nc1ccc(-c2cc(-c3ccccc3)c3cc(C)ccc3n2)cc1`?
S-ASM inh: 3.8%; gsp agonist: 1.3%; Rango-impB inh: inconclusive; gsp antag: -0.1%; Rango dissoc inh: inconclusive

What do the screens show for `CCOC(=O)c1ccc(NC(=O)c2ccc3c(c2)C(=O)N(Cc2cccnc2)C3=O)cc1`?
S-ASM inh: -13.3%; gsp agonist: inconclusive; Rango-impB inh: -4.7%; gsp antag: 35.5µM*; Rango dissoc inh: 12.0%
